Experimental data published in PubChem BioAssay (Tox21).
Records with an inconclusive call do not appear. A number with no mark means an inactive call. Activity calls are given as the source filed them. Calls come from the whole dose curve; as a rule, active = well fitted cell-killing curve with a large enough effect in the repeat runs; inconclusive = weak or mixed curves; inactive = flat fitted curve, though single readings scatter.

Test: qHTS RealTime-Glo MT Cell Viability Assay in HepG2 cells - 24 hour (AID 1224867); note: nearly all actives have a fitted effect of over 50% in size
Conditions: RealTime-Glo luminescence; series mostly up to 76.8 µM; activity change, negative = cytotoxicity: at the top concentration
Excerpt: U.S. Tox21 Program National Center for Advancing Translational Sciences [NCATS] NIH Chemical Genomics Center [NCGC] U.S. Environmental Protection Agency [EPA] National Institutes of Environmental Health Sciences [NIEHS] National Toxicology Program [NTP] U.S. Food and Drug Administration [FDA] Tox21 Assay Overview: Measure of cell viability is critical in the cell-base assay. Analysis of cell viability is necessary for the characterization of cell responses to cytotoxic drugs and environmental stress. A RealTime-Glo MT Cell Viability Assay to monitor cell viability in real time of continues cell culture during 40 hours of compound treatment was used to screen Tox21 10K library compounds in HepG2 cells. The RealTime-Glo MT Cell Viability Assay is a nonlytic, homogeneous, bioluminescent method to measure cell viability in real time using a simple, plate-based method. The assay involves adding NanoLuc luciferase and a cell-permeant prosubstrate to cells in culture. Viable cells reduce the proprietary prosubstrate to generate a substrate for NanoLuc luciferase. This substrate diffuses from cells into the surrounding culture medium, where it is rapidly used by the NanoLuc Enzyme to produce a luminescent signal. The signal correlates with the number of viable cells, making the assay well suited for cytotoxicity studies.
Tox21 Assay Protocol Summary: The mixture of HepG2 cell suspension and reagents were dispensed at 600cells/6 ul/well in 1536-well tissue culture treated black solid bottom plates using a Multidrop dispenser. After the assay plates were incubated at a 37 C/5% CO2 incubator for 5 hours, 23 nL of compounds dissolved in DMSO, positive and negative controls was transferred to the assay plate by a pintool work station. The plates were incubated at 37 C for 40 hours. The luminescence intensity were measured at 0h, 8h, 16h, 24h, 32h and 40h time points using ViewLux plate reader during compound treatment.
% is set by controls: 0 for no effect and ±100 for the full control effect; potency is the fitted concentration of half-maximal effect.

Row | SMILES | activity change, negative = cytotoxicity | Potency
1 | C=C1C(=C/C=C2\CCC[C@]3(C)[C@@H]([C@H](C)/C=C/[C@@H](O)C4CC4)CC[C@@H]23)C[C@@H](O)C[C@@H]1O | -11% [at 35.3 µM] | –
2 | O=C1CCCCCCCCCCCC(=O)OCCO1 | -3.9% | –
3 | O=[N+]([O-])c1cccc(S(=O)(=O)O)c1 | -17.1% | –
4 | C[N+]1(CC2COC(c3ccccc3)(C3CCCCC3)O2)CCCCC1 (stereo not given) | -11.3% [at 35.3 µM] | –
5 | CN(C)c1ccc(C(c2ccccc2)c2ccc(N(C)C)cc2)cc1 | -20.9% | –
6 | N=c1ccn2c(n1)O[C@H]1[C@H](O)[C@@H](CO)O[C@H]12 | -1.37% | –
7 | c1ccc(-c2ccccn2)nc1 | 1.56% | –
8 | CC(=O)c1ccc2c(c1)N(CCCN(C)C)c1ccccc1S2 | -9.89% [at 35.3 µM] | –
9 | CC(C)(C)Cl | 1.24% | –
10 | Nc1ccccc1S(=O)(=O)c1ccccc1 | -0.33% | –
11 | CCOC(=O)C(O)c1ccccc1 (stereo not given) | 3.35% [at 35.3 µM] | –
12 | COc1cc2nc(Cl)nc(N)c2cc1OC | 0.0463% [at 35.3 µM] | –
13 | Nc1ccc(N)c2c1C(=O)c1ccccc1C2=O | -17.2% | –
14 | CN(C)c1ccc(CCO)cc1 | -1.31% | –
15 | C=C(C)C(=O)OCCOCC | 3.47% | –
16 | COc1cccc(N(C)C(=S)Oc2ccc3c(c2)CCCC3)n1 | -15.5% [at 35.3 µM] | –
17 | CN1Cc2cc(C(=O)N3CCC(C4CCNCC4)CC3)ccc2NC(CC(=O)O)C1=O (stereo not given) | 0.0061% [at 35.3 µM] | –
18 | O=C1C(O)=C(O)C(=O)C(O)=C1O | -1.18% [at 35.3 µM] | –
19 | O=C(O)c1ccco1 | 0.247% | –
20 | CC(=O)NO | -2.76% [at 35.3 µM] | –

Row | SMILES | activity change, negative = cytotoxicity | Potency
21 | CCCCCCCCO[C@@H]1O[C@H](CO)[C@@H](O)[C@H](O)[C@H]1O | 0.588% | –
22 | Cc1ccc(C(=O)Oc2ccc(C(O)CNC(C)(C)C)cc2OC(=O)c2ccc(C)cc2)cc1 (stereo not given) | – | 21.3 µM (active)
23 | COc1ccc(-c2nc3ccc(C4=NNC(=O)CC4C)cc3[nH]2)cc1 (stereo not given) | -7.44% [at 35.3 µM] | –
24 | CCN(CC)CCNc1ccc(CNC=O)c2sc3ccc(OC)cc3c(=O)c12 | – | 21.9 µM (active)
25 | CC1=CCCC(C)(C)C12CCC(C)O2 (stereo not given) | 1.12% | –
26 | CCOC(=O)C(=O)CCc1ccccc1 | 2.56% [at 35.3 µM] | –
27 | OC(C#CCN1CCCC1)(c1ccccc1)c1ccccc1 | -1.68% [at 35.3 µM] | –
28 | O=CC1CC=CCC1 (stereo not given) | -1.96% | –
29 | CCCCC1=NC2(CCCC2)C(=O)N1Cc1ccc(-c2ccccc2-c2nn[nH]n2)cc1 | 0.324% [at 35.3 µM] | –
30 | CCOCC(O)COc1ccc(NC(=O)CC[S+](C)C)cc1 (stereo not given) | 3.42% [at 35.3 µM] | –
31 | Cc1cccc(C)c1NC(=O)CN(CC(=O)O)CC(=O)O | 1.63% [at 35.3 µM] | –
32 | CN(C)CCCN1c2ccccc2Sc2ccccc21 | -25.1% [at 35.3 µM] | –
33 | C=C(C)C(=O)OCCO | 0.76% | –
34 | CCCCc1nc2cccnc2n1Cc1ccc(-c2ccccc2-c2nnn[nH]2)cc1 | -0.437% | –
35 | Cc1oc(-c2ccccc2)nc1CCOc1cccc2c1ccn2CCC(=O)O | -15.8% | –
36 | CN(C)CCN(Cc1ccsc1)c1ccccn1 | 0.525% [at 35.3 µM] | –
37 | CCC(C)c1cc(C(C)(C)C)c(O)c(C(C)(C)C)c1 (stereo not given) | 2.16% | –
38 | C#CCN(C)CCCOc1ccc(Cl)cc1Cl | -10.7% [at 35.3 µM] | –
39 | O=C1OC(=O)C2C3C=CC(C3)C12 (stereo not given) | 0.813% | –
40 | Cc1cccc(Nc2ccccc2)c1 | -19.3% | –
